Compounds without any hit were thinned out: in the full panel of roughly 83,000, 20% have a hit.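 Plates (96-well) were seeded with cells, treated with compound at one concentration, and incubated for 48 hours before percent growth was determined.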 Unmarked numbers belong to inactive results. Activity calls are given as the source filed them. Rule for the calls: active = growth percent below 10; inactive = the rest.
Tests used:
Assay in all cases: NCI-60 one-dose screen, 48 h (100 = growth as untreated, 0 = no growth, -100 = all killed)
Conditions in all cases: 10 µM unless noted
DU-145 prostate = tested on: DU-145 prostate
K-562 leukemia = tested on: K-562 leukemia
MALME-3M melanoma = tested on: MALME-3M melanoma
MDA-MB-231 breast = tested on: MDA-MB-231 breast
RXF 393 renal = tested on: RXF 393 renal
SF-268 CNS = tested on: SF-268 CNS
SF-539 CNS = tested on: SF-539 CNS
UACC-257 melanoma = tested on: UACC-257 melanoma
M14 melanoma = tested on: M14 melanoma
SF-295 CNS = tested on: SF-295 CNS

Row | Compound | growth (DU-145 prostate) | growth (K-562 leukemia) | growth (MALME-3M melanoma) | growth (MDA-MB-231 breast) [%] | growth (RXF 393 renal) [%] | growth (SF-268 CNS) [%] | growth (SF-539 CNS) [%] | growth (UACC-257 melanoma) | growth (M14 melanoma) | growth (SF-295 CNS) [%]
1 | O=[N+]([O-])c1ccc(OCCCOc2ccccc2)cc1 | 108% | 99% | 110% | 104 | 116 | 106 | 110 | 100% | 114% | 
2 | O=[N+]([O-])c1cnc(Sc2ccncn2)s1 | -21.5% (active) | -44.4% (active) | -63.5% (active) | 75.4 |  | 35.7 | 91.1 | -18.7% (active) | 6.85% (active) | 102
3 | Fc1ccccc1-c1nc(-c2nc3cc(Cl)c(Cl)cc3[nH]2)c2ccccn12 | 51.5% | 73.1% | 34.5% | 91.4 | 69.2 | 77.4 |  | 82.2% | 71% | 
4 | Fc1ccc(Nc2nc(NCCNc3ccnc4cc(Cl)ccc34)nc(N3CCOCC3)n2)cc1 | 75% | 1.44% (active) | -63.1% (active) | 20.1 | 21.3 | 66.6 | 69.3 | -88.8% (active) | -42.7% (active) | 
5 | O=C(/C=C/c1ccccc1)c1cccc(O)c1 | 56.4% | 51.3% | 101% |  | 107 | 85 |  | 99.5% | 68.1% | 96.8
6 | Cc1c(C(=N)C(C#N)C#N)c(=N)oc2c1ccc1ccccc12 | 103% | 72.8% | 111% | 97.9 |  | 88.4 | 94.1 | 60.6% | 88% | 96.5
